High-throughput results from PubChem.
Most compounds without a hit are left out; they make up all but 21% or so of the library.
Pf growth 96h = P. falciparum growth inhibition at 96 hour, primary screen for plastid delayed-death inhibitors; P. falciparum luciferase reporter growth, 96 h; Potency, µM (top dose mostly 28.7 µM), for the others: at the top dose activity change, negative = inhibition, usual class: inhibitors; 320,000 compounds, 6.9% hits; further: potency means the concentration at half of the fitted maximal effect; on the % scale 0 is the no-effect control and ±100 the full control effect
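Compounds incubated with erythrocytes infected by luciferase-expressing P. falciparum (2% hematocrit, 0.05% parasitemia final) for 96 hours, 37 C in 5% CO2. Growth inhibition scored as decreased luciferase luminescence.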
Shiga toxin inh = blocks Shiga toxin action in Vero cells; Vero cells, Shiga toxin protein synthesis inhibition reporter; inhibition, % at 38.7 µM; 290,000 compounds, 9.2% hits; in the data active means inhibition mostly above about 28%, no sharp cut-off; inactive means mostly below about 43%; further: 0% is about no effect
CHX counter = affects cycloheximide protein synthesis inhibition readout, counter-screen. 300,000 compounds, 12% hits. AID 2314. cell reporter, cycloheximide protein synthesis inhibition counterscreen. max response, %; in the data active means max response mostly above about 13%, no sharp cut-off; inactive means mostly below about 14%; further: read at 38.3 µM for the half of the compounds with a filed dose; 0% is about no effect
Pf growth 48h = P. falciparum growth inhibition at 48 hours (one generation); 310,000 compounds, 5.9% hits; Potency, µM (doses to about 28.7 µM), for the others: at the highest dose activity change, negative = inhibition, hits mostly inhibitors; P. falciparum luciferase growth in erythrocytes, 48 h; further: potency means the concentration at half of the fitted maximal effect; on the % scale 0 is the no-effect control and ±100 the full control effect
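Firefly luciferase activity from engineered P. falciparum reports growth; inhibitors lower the luminescent signal. Cultures contained 2% hematocrit erythrocytes at 0.1% final parasitemia.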
* = called active by the depositor; i = inactive; ? = inconclusive; nt = not tested or not shown; + = active, no number; [ ] = another dose, or the depositor's remark. Unless noted, the call rests on the fitted dose curve; in most records, active means well fitted inhibition curve with a large enough effect; inconclusive means small, poorly fitted or top-dose-only effect, or another doubt; inactive means no such curve, though single readings can be large or run the other way.

SMILES | Pf growth 96h | Shiga toxin inh | CHX counter | Pf growth 48h
CC(=O)NC(CC(=O)OCC(=O)N1CCN(S(=O)(=O)c2ccc(Cl)cc2)CC1)c1ccccc1 (stereo unspecified) | -12.2% | nt | nt | 4.5%
COc1ccc(-c2noc(COc3ccc4c(c3)OCO4)n2)cc1OC | nt | 2.1 | 9.2 | 1.9%
N#Cc1cccc(Nc2c3c(nc4ccccc24)CCC3)c1 | -19.2% | -10.0 | -2.4 | ?
CCN(c1ccccc1)S(=O)(=O)c1cc(C(=O)Nc2cccc(Cl)c2)ccc1F | ? | -15.3 | 13.1 | ?
COc1cc(OC)c2c(c1C(CCN1CCCC1)c1ccc(N(C)C)cc1)OC(=O)CC2c1ccc(N(C)C)cc1 (stereo unspecified) | nt | 25.8 | 7.8 | nt
CC1CCN(C(=O)CN2C(=O)NC3(CCC(C)CC3)C2=O)CC1 (stereo unspecified) | 1.0% | nt | nt | -15.8%
O=C(NCCc1ccccc1)c1cnc2n(c1=O)CCS2 | 0.0% | 110.9* | 34.4* | 176.2%
CCOC(=O)C[n+]1c(C)csc1C | -12.7% | -3.6 | 1.0 | -0.6%
COCC(=O)N1CCC(Oc2ccc(C(=O)NCCCn3cccn3)cc2)CC1 | 22.2% | -1.9 | 3.3 | -28.3%
COc1ccc(Cl)cc1S(=O)(=O)NC(C)C(=O)NCCCn1ccnc1 (stereo unspecified) | 13.1µM* | nt | nt | 3.4%
O=C(NCc1csc(-c2cccs2)n1)C1CCCCC1 | 70.3% | 76.2* | 28.6* | 44.7%
Cc1cc(C)n2c(SCCC(C)C)nnc2n1 | ? | 89.1 | 18.7* | 31.0%
Clc1ccc(-c2nc(C3CCCCC3)no2)cc1 | -14.5% | 89.5* | 31.8* | 117.4%
O=C(Nc1ccc(N2CCOCC2)cc1)c1cc2c(s1)CCCC2 | -2.4% | 51.2 | 17.0* | -32.7%[1.15 µM]
Cc1ccc(-c2nnc(N3CCCCC3)c3ccccc23)cc1S(=O)(=O)N(C)C | ? | 35.7 | -0.5 | ?
CC[C@@]12CCCN3CCc4c(n(c5ccccc45)C(=O)C1)[C@H]32 | 6.42µM* | nt | nt | ?
CCC1CN(C(=O)N2CCC(C(=O)NCc3cccc(OC)c3OC)CC2)c2cc(C)ccc2O1 (stereo unspecified) | ? | -6.4 | -11.0 | -28.3%
CN(CCC#N)C(=O)CSc1ncnc2sc(-c3ccccc3)cc12 | ? | 62.5* | 31.2* | -2.5%
O=C1Nc2ccccc2/C1=C/c1cnc(-c2ccccc2)[nH]1 | 161.2% | 53.4* | 59.4* | 116.4%
CCOC(=O)CN1C(=O)S/C(=C/c2ccc(O)c([N+](=O)[O-])c2)C1=O | ? | 11.6 | -1.8 | -6.7%
COC(=O)C1CCN(C(=O)C2CCC(=O)N(CCc3cccc(F)c3)C2)CC1 (stereo unspecified) | ? | 3.8 | 12.8 | 1.1%
O=C(Nc1ccc(N2CCN(Cc3ccccc3)CC2)cc1)c1ncn[nH]1 | nt | -16.5 | 0.5 | 5.86µM*
Cc1[nH]c2ccccc2c1C(=O)C(=O)Nc1ccc2c(c1)OCO2 | ? | 47.5* | 28.5* | -0.4%
Cc1cccc(Nc2nc(N)nc(CN3CCN(Cc4ccc5c(c4)OCO5)CC3)n2)c1 | 13.1µM* | 14.0 | -4.4 | ?
O=[N+]([O-])c1cccc(-c2nc3ccc([N+](=O)[O-])cc3[nH]2)c1 | -6.9% | 39.8 | 12.5 | ?
SMILES | Pf growth 96h | Shiga toxin inh | CHX counter | Pf growth 48h
CCOc1ccccc1C(=O)Nc1cc(OC)ccc1OC | ? | -8.8 | -2.9 | -29.6%
O=C(OCc1nnc(-c2ccc(Cl)cc2)o1)C12CC3CC(CC(O)(C3)C1)C2 | 203.2% | 118.3* | 38.8* | 308.9%
Clc1ccc(-c2nc(/C=N/N3CCOCC3)c3ccccn23)cc1 | 157.4% | 63.2 | 30.0* | 61.3%
COc1ccc(C(C(=O)NC2CCCCC2)N(C(=O)c2ccco2)c2ccccc2C(C)=O)cc1OC (stereo unspecified) | 14.1% | -6.6 | -3.0 | ?
CCCCn1nc(C(=O)Nc2cc(C(F)(F)F)ccc2N2CCOCC2)ccc1=O | ? | nt | nt | 11.7µM*
CC[C@@H]1/C=C(\C)C[C@H](C)C[C@H](OC)[C@H]2O[C@@](O)(C(=O)C(=O)N3CCCC[C@H]3C(=O)O[C@H](/C(C)=C/[C@@H]3CC[C@H](Cl)[C@H](OC)C3)[C@H](C)[C@@H](O)CC1=O)[C@H](C)C[C@@H]2OC | -4.3% | nt | nt | -5.9%
Fc1cccc(NC(=S)Nc2cccc3ccccc23)c1 | 25.5% | -20.6 | -2.1 | -1.9%
CC(=O)Oc1ccccc1C(=O)Oc1ccc(/C=N/n2cnnc2)cc1 | 8.28µM* | 14.9 | 1.7 | 11.8%
COc1ccccc1N1CCN(C(=O)C(=O)c2cn(CC(=O)N3CCCC3)c3ccccc23)CC1 | 9.28µM* | -13.5 | -1.3 | ?
Cn1c2ccccc2c2cc(/C=C(\NC(=O)c3ccccc3)C(=O)O)ccc21 | 38.1% | -3.7 | 0.9 | 9.2%
CC1(c2ccccc2)NC(=O)N(CC(=O)NCc2cccc(Cl)c2)C1=O (stereo unspecified) | 15.1% | -10.1 | -4.5 | 17.4%
Clc1ccccc1-c1nnc2n1CCCCC2 | 15.8% | 12.3 | -2.4 | 34.3%
CC(C)OC(=O)C1C2C=CC3(CN(Cc4cccs4)C(=O)C13)O2 (stereo unspecified) | ? | -7.9 | -3.4 | 7.6%
O=C(NCCc1nc2ccccc2[nH]1)c1ccc([N+](=O)[O-])cc1 | 22.9% | -5.6 | -3.6 | 3.3%
O=C(/C=C/c1c(F)cccc1Cl)c1ccc(O)cc1 | ? | 57.9* | 23.8* | 3.8%
CCCn1nc(C(=O)Nc2ccc3c(c2)OCCO3)c2ccccc2c1=O | ? | nt | nt | 20.1%
CNc1nc2ccccc2n1CC(=O)c1ccccc1 | -107.2% | 20.0 | 21.7* | 83.0%
CCOC(=O)C1CCN(C(=O)Nc2ccc(OC(F)(F)F)cc2)CC1 | 79.8% | 63.2 | 34.0* | 71.5%
CCOc1ccc(N2C(=O)S/C(=C\c3cc(OC)c(OC)c(OC)c3)C2=O)cc1 | 0.5% | 12.8 | 1.1 | ?
COc1ccc(NC(=O)c2ccccc2-c2ccccc2C(=O)O)cc1 | 6.7% | -5.5 | -1.2 | nt
CCN(CCn1cccn1)C(=O)C1CCC(=O)N(CC2CCCCC2)C1 (stereo unspecified) | -16.2% | 7.5 | 1.2 | -1.8%
COc1ccc(CNC(=S)N/N=C(/C)c2ccccc2)cc1 | -17.6% | 83.5* | 49.3* | 42.5%
Cc1ccc2nc3c(cc(S(=O)(=O)c4ccccc4)c(=N)n3Cc3ccco3)c(=O)n2c1 | -18.9% | 38.8* | 32.9* | -77.9%
C=C1SC(Nc2c(C)cc(C)cc2C)=NC12CCCCC2 | ? | -1.5 | -2.4 | 1.65µM*
O=C(Nc1cccc2cccnc12)c1ccc(Cl)cc1Cl | -0.5% | -14.4 | 15.5 | -17.0%
CN(C)C(=O)COc1ncnc2sc(-c3ccccc3)cc12 | 77.8% | 72.3* | 28.2* | 68.9%
CC(=O)c1ccc(N2C(=O)NC3(CCCCC3)C2=O)cc1 | 106.9% | 73.6* | 14.5* | 27.2%
